According to the supplement of paper PMC12297408:
Structures can show the parent of a compound that is named as a salt. Values without a mark were called inactive.

The compounds below were run on Plasmodium falciparum NF54/iGP1_RE9H ulg8 stage V gametocytes (assay: gametocyte viability (luciferase signal relative to DMSO control) (% of DMSO control); higher = less gametocytocidal activity, active = 50 or less). Conditions: concentration: 1 µM; exposure time: 72 h.
Protocol: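 Synchronous P. falciparum NF54/iGP1_RE9H ulg8 mature stage V gametocytes (day 12) were exposed to Cayman Epigenetics Screening Library compounds at 10 µM or 1 µM for 72 h at 37 °C. Viability was read as RE9H luciferase bioluminescence, normalised to DMSO plate controls (100%); 50 µM methylene blue was the positive control.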

Row | SMILES | gametocyte viability
1 | O=C(/C=C/C#Cc1cccc(NS(=O)(=O)c2ccccc2)c1)NO [Oxamflatin] | 101
2 | CCCCc1nc2cc(/C=C/C(=O)NO)ccc2n1CCN(CC)CC | 76.9
3 | Nc1cc(F)ccc1NC(=O)c1ccc(CNC(=O)/C=C/c2cccnc2)cc1 [Chidamide] | 92.7
4 | COC(=O)/C=C/C(=O)N(O)CCCCNCc1ccc(COC(=O)Nc2cccc3ccccc23)cc1 [Methylstat (hydrate)] | 89.4
5 | Nc1ncnc2c1ncn2[C@@H]1O[C@H](C[C@@H](N)CC[C@H](N)C(=O)O)[C@@H](O)[C@H]1O [Sinefungin] | 88.5
6 | O=C(O)c1ccnc(C(=O)O)c1 [2,4-Pyridinedicarboxylic Acid (hydrate)] | 90.8
7 | COc1cc2c(NC3CCN(C)CC3)nc(N3CCCN(C)CC3)nc2cc1OCCCN(C)C | 89.8
8 | O=C(CCCCCCC(=O)Nc1cccnc1)NO [Pyroxamide] | 90.7
9 | O=C(O)c1ccc(O)c2ncccc12 | 90.6
10 | CN=C(NC)NCCCNCCCNCCCNC(=NC)NC [Lysine-specific Demethylase Inhibitor (1C) (hydrochloride)] | 85.5
11 | CCCc1cc2c(N3CCN(C4=NCC(C)(C)S4)CC3)ncnc2s1 [MI-2 (hydrochloride)] | 80.6
12 | COc1cc2nc(N3CCCC3)nc(NCCCCCN3CCCC3)c2cc1OC | 92.2
13 | COc1cc2c(cc1-c1c(C)noc1C)ncc1[nH]c(=O)n([C@H](C)c3ccccn3)c12 | 91.5
14 | COc1cc2c(NC3CCN(C4CCCCC4)CC3)nc(N3CCCN(C(C)C)CC3)nc2cc1OCCCN1CCCCC1 | 75.5
15 | NC(=O)[C@H](CCCN=C(N)CF)NC(=O)c1ccccc1 [F-Amidine (trifluoroacetate salt)] | 103
16 | CCCCCOc1ccc(/C=C\c2cccc(O)c2C(=O)O)cc1 | 87.3
17 | CCN(c1cc(-c2ccc(CN3CCOCC3)cc2)cc(C(=O)NCc2c(C)cc(C)[nH]c2=O)c1C)C1CCOCC1 | 95.1
18 | COc1ccccc1C(=O)Nc1cc2c(cc1N1CCNC[C@H]1C)n(C)c(=O)n2C | 88.2
19 | COc1cc(C#N)ccc1S(=O)(=O)Nc1ccc2c(c1)cc(C)c(=O)n2C | 86.6
20 | COc1cc2c(cc1OCCCN1CCCC1)N=C(N)C21CCC1 | 89.9

Same assay, conditions: concentration: 10 µM; exposure time: 72 h

Row | SMILES | gametocyte viability
21 | O=C(/C=C/C#Cc1cccc(NS(=O)(=O)c2ccccc2)c1)NO [Oxamflatin] | 168
22 | CCCCc1nc2cc(/C=C/C(=O)NO)ccc2n1CCN(CC)CC | 62.4
23 | Nc1cc(F)ccc1NC(=O)c1ccc(CNC(=O)/C=C/c2cccnc2)cc1 [Chidamide] | 93.4
24 | COC(=O)/C=C/C(=O)N(O)CCCCNCc1ccc(COC(=O)Nc2cccc3ccccc23)cc1 [Methylstat (hydrate)] | 32 (active)
25 | Nc1ncnc2c1ncn2[C@@H]1O[C@H](C[C@@H](N)CC[C@H](N)C(=O)O)[C@@H](O)[C@H]1O [Sinefungin] | 85.6
26 | O=C(O)c1ccnc(C(=O)O)c1 [2,4-Pyridinedicarboxylic Acid (hydrate)] | 90.6
27 | COc1cc2c(NC3CCN(C)CC3)nc(N3CCCN(C)CC3)nc2cc1OCCCN(C)C | 84
28 | O=C(CCCCCCC(=O)Nc1cccnc1)NO [Pyroxamide] | 63.8
29 | O=C(O)c1ccc(O)c2ncccc12 | 84.3
30 | CN=C(NC)NCCCNCCCNCCCNC(=NC)NC [Lysine-specific Demethylase Inhibitor (1C) (hydrochloride)] | 81.1
31 | CCCc1cc2c(N3CCN(C4=NCC(C)(C)S4)CC3)ncnc2s1 [MI-2 (hydrochloride)] | 63.3
32 | COc1cc2nc(N3CCCC3)nc(NCCCCCN3CCCC3)c2cc1OC | 18.9 (active)
33 | COc1cc2c(cc1-c1c(C)noc1C)ncc1[nH]c(=O)n([C@H](C)c3ccccn3)c12 | 97.8
34 | COc1cc2c(NC3CCN(C4CCCCC4)CC3)nc(N3CCCN(C(C)C)CC3)nc2cc1OCCCN1CCCCC1 | 13.4 (active)
35 | NC(=O)[C@H](CCCN=C(N)CF)NC(=O)c1ccccc1 [F-Amidine (trifluoroacetate salt)] | 95.9
36 | CCCCCOc1ccc(/C=C\c2cccc(O)c2C(=O)O)cc1 | 88.4
37 | CCN(c1cc(-c2ccc(CN3CCOCC3)cc2)cc(C(=O)NCc2c(C)cc(C)[nH]c2=O)c1C)C1CCOCC1 | 93
38 | COc1ccccc1C(=O)Nc1cc2c(cc1N1CCNC[C@H]1C)n(C)c(=O)n2C | 93.7
39 | COc1cc(C#N)ccc1S(=O)(=O)Nc1ccc2c(c1)cc(C)c(=O)n2C | 91.4
40 | COc1cc2c(cc1OCCCN1CCCC1)N=C(N)C21CCC1 | 93.7
